Reference: the supplement of paper PMC11732987, “Enantioselective OTUD7B fragment discovery through chemoproteomics screening and high-throughput optimisation” (Communications Chemistry, 2025)

Columns and labels:
Experiment in all cases: log2 ratio of Biotin-Ahx-Ub-VS probe labelling (fragment/DMSO); higher = less target engagement (more negative = stronger competition), active = hit call of the paper (q ≤ 0.05, log2 ratio ≤ -1)
Conditions in all cases: compound concentration: 200 uM; treatment time: 3 h
[1] = molecular target: USP34 (UniProt Q70CQ2)
Sequence of USP34 (Q70CQ2 whole entry, the tested form may be a part): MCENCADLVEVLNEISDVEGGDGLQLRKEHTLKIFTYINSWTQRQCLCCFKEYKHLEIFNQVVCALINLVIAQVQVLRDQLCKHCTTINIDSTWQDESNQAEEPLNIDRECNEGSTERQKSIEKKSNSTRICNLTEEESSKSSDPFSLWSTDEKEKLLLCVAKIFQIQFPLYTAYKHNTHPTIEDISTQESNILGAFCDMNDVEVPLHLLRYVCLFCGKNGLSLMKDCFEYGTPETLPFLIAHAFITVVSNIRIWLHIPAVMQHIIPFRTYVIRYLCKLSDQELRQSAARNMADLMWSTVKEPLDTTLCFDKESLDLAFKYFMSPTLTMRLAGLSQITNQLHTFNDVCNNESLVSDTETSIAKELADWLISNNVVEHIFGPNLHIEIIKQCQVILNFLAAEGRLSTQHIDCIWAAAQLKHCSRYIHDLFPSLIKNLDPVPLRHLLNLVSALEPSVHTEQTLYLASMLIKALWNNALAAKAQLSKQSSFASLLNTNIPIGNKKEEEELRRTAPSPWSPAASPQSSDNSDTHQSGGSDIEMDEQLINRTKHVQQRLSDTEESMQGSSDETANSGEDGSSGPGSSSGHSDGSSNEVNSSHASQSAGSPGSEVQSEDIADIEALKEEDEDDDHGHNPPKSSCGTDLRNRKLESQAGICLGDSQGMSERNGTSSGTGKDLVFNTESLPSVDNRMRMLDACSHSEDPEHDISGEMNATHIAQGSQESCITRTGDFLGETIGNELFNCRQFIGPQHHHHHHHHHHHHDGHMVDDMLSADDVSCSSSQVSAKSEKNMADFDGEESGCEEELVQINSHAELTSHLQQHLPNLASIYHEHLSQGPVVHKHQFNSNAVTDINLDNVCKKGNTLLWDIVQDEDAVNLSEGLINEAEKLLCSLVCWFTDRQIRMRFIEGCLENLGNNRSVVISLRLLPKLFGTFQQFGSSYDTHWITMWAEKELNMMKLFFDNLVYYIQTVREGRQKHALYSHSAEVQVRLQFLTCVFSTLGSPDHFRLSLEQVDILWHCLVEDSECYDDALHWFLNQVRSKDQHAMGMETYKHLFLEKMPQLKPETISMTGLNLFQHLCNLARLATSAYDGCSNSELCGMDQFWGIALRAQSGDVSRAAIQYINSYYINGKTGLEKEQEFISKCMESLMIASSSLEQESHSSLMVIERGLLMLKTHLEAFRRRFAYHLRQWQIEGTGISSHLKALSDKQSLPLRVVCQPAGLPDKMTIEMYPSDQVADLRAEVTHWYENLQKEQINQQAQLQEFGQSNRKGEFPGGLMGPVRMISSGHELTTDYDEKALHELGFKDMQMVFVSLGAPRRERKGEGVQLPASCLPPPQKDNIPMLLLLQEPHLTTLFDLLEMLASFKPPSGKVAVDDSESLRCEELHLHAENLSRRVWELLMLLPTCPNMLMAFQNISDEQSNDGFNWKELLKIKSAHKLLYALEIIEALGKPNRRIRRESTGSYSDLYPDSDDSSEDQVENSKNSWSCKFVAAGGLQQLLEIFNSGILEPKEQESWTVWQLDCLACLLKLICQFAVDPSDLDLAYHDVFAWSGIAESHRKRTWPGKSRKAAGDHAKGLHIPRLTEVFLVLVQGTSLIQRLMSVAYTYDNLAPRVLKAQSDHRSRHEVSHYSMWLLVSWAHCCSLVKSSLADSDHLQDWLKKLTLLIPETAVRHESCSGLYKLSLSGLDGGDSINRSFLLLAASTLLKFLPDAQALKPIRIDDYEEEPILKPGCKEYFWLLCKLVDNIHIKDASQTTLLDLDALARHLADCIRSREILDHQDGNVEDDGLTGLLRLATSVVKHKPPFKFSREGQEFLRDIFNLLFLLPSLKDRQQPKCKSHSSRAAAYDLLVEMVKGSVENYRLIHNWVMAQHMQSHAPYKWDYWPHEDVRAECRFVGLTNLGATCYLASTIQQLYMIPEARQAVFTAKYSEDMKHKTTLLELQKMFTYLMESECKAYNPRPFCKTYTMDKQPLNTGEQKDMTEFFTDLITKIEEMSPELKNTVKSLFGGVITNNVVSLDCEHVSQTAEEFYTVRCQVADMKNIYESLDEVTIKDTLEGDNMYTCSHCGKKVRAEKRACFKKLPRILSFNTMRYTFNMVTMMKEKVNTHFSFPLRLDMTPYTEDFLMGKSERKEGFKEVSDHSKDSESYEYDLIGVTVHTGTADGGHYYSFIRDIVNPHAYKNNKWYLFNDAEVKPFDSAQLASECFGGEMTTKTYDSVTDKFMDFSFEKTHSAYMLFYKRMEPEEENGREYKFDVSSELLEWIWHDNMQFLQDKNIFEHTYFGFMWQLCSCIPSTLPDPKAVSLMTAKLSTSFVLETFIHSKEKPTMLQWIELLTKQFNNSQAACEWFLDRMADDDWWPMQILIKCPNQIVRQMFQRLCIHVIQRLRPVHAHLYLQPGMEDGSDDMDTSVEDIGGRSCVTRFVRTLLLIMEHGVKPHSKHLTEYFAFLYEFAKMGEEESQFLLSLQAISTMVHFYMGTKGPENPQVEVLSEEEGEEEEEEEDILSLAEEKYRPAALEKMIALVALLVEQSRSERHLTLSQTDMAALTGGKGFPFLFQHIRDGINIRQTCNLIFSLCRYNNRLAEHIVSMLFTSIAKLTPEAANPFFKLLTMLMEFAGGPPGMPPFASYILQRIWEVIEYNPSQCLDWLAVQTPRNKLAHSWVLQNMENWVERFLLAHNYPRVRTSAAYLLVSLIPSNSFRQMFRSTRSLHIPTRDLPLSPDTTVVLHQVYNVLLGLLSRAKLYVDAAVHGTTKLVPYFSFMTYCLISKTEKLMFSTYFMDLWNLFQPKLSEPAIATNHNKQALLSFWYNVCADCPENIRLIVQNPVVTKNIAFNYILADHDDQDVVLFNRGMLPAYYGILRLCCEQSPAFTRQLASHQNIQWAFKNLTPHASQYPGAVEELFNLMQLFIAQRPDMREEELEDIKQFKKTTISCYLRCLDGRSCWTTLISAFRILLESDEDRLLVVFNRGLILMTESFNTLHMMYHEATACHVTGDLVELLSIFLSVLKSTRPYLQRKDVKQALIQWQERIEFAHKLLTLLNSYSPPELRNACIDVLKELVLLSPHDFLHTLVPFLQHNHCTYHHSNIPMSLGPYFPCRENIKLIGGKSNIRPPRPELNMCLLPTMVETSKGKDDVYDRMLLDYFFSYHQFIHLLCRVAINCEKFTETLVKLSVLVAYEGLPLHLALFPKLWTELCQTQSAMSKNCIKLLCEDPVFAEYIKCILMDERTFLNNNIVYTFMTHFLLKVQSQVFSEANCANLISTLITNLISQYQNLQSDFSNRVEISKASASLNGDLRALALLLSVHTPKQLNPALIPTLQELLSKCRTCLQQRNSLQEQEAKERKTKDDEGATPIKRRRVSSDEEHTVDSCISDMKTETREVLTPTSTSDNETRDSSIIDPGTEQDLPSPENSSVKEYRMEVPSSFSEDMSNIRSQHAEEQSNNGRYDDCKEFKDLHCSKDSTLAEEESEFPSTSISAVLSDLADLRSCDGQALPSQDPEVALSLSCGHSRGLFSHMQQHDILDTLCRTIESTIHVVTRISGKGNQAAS
Summary of the method: (§1)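 Fragment (200 µM) or vehicle was incubated for 3 h with triplicate HEK293T lysate samples of 495 µg, which were then treated with Biotin-Ahx-Ub-VS at 0.5 µM final for 1 h. Labelled DUBs were enriched on NeutrAvidin, digested with LysC and trypsin, and analysed by diaPASEF LC-MS/MS. Values are average log2 fragment/vehicle ratios from an unpaired t-test on global-median-normalised Spectronaut label-free quantities, using proteins with ≥2 unique peptides.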

[2] = molecular target: T1, USP36 (UniProt Q9P275)
T1 sequence (whole entry): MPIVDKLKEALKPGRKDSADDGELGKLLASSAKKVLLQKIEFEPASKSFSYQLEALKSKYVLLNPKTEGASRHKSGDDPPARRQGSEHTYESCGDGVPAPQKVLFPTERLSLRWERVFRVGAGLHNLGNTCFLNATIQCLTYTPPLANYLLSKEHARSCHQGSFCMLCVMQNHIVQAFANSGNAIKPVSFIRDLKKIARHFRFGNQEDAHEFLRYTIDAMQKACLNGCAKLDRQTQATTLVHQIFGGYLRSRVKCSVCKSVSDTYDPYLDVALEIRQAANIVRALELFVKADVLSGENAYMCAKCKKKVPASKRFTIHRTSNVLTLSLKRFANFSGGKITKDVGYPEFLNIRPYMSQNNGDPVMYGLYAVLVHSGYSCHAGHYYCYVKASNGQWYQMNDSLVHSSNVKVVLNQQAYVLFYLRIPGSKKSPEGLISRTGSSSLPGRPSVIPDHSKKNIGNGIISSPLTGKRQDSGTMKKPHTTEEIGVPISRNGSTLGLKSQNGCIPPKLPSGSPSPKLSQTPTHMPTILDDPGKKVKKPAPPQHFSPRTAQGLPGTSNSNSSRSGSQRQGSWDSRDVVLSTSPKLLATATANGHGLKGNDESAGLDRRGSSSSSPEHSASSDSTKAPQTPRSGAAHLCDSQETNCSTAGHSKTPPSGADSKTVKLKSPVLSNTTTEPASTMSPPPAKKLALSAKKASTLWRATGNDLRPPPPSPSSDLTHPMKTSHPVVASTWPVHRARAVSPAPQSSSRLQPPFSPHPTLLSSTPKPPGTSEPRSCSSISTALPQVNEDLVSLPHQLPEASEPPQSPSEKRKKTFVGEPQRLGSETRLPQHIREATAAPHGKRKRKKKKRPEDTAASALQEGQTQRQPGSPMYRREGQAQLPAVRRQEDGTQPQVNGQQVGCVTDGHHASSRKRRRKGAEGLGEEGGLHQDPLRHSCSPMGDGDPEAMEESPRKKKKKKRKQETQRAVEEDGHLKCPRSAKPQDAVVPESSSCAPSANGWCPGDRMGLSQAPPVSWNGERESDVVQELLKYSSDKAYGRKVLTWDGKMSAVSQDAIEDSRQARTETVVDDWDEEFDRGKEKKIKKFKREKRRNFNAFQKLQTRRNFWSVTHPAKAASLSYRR
Summary of the method: as §1

[3] = molecular target: T2, USP38 (UniProt Q8NB14)
T2 sequence (whole entry): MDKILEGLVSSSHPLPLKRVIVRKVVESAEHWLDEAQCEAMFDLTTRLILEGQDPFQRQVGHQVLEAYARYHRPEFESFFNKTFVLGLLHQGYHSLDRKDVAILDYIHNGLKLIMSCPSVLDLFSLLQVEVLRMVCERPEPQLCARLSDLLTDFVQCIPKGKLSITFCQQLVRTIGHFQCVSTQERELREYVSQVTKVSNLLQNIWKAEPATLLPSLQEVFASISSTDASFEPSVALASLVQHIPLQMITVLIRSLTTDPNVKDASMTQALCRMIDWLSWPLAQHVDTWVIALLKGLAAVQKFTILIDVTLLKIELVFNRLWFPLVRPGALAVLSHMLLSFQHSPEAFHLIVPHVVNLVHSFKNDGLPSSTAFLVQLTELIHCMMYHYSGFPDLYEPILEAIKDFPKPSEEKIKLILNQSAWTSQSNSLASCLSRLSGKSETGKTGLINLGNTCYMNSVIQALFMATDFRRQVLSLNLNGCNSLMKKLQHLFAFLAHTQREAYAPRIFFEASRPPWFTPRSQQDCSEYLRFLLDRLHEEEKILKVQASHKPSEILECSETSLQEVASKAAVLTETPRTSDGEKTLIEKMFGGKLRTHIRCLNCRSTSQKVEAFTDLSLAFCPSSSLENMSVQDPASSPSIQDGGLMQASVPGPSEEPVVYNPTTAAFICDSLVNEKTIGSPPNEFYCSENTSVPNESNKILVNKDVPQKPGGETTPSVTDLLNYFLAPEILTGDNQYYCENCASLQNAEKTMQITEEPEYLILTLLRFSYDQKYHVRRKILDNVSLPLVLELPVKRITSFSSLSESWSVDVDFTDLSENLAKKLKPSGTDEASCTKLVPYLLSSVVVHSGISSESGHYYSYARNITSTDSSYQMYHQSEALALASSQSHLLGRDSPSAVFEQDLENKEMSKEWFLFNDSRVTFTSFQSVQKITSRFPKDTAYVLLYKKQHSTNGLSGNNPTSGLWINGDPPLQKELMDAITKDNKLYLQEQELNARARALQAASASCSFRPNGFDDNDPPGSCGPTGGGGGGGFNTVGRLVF
Summary of the method: as §1

[4] = molecular target: T3, USP39 (UniProt Q53GS9)
T3 sequence (whole entry): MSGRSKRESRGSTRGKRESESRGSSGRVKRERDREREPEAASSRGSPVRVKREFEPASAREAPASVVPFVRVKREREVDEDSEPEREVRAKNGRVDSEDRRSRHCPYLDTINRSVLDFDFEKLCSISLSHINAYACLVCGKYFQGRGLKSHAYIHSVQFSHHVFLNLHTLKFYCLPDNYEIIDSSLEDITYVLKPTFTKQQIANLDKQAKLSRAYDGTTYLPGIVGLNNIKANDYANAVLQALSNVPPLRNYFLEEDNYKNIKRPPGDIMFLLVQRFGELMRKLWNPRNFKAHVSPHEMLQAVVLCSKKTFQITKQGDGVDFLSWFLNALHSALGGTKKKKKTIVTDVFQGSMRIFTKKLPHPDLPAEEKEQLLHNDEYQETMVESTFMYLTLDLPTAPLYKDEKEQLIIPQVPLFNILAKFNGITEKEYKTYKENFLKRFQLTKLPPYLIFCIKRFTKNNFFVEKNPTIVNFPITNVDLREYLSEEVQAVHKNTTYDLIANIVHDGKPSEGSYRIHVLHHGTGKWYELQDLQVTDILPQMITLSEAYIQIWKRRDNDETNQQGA
Summary of the method: as §1

[5] = molecular target: T4, USP4 (UniProt Q13107)
T4 sequence (whole entry): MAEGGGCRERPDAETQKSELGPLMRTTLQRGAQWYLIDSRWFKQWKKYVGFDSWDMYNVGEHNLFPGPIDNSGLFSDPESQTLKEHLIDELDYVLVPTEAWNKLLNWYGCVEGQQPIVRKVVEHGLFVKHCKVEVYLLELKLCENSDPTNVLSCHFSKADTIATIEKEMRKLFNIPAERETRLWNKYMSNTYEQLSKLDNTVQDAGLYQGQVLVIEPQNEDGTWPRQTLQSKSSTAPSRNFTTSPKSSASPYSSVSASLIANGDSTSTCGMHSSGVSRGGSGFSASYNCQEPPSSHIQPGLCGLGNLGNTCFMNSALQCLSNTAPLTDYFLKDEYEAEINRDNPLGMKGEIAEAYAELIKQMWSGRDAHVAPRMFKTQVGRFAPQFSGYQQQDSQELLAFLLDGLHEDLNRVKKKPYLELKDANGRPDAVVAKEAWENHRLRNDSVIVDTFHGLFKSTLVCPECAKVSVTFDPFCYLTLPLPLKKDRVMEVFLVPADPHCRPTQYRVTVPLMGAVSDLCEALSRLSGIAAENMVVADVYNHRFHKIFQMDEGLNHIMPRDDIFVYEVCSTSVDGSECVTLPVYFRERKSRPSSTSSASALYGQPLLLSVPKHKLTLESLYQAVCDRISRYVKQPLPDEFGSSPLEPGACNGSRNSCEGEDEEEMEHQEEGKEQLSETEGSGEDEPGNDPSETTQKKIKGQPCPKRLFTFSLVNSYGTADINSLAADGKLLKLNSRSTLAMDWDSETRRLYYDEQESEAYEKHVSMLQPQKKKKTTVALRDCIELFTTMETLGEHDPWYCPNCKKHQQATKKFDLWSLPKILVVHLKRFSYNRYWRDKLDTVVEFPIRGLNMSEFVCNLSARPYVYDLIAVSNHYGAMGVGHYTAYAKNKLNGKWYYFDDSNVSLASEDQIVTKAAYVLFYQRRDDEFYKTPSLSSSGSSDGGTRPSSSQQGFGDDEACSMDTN
Summary of the method: as §1

Measured: log2 ratio of Biotin-Ahx-Ub-VS probe labelling

Cl.O=C(CCl)NC1(c2ncccn2)CCC1
inactive: [1] 0.0452 | [2] 0.109 | [3] 0.0726 | [4] 0.133 | [5] 0.0299
